Inconclusive results are not listed. The source made the active and inactive calls. Unless noted, calls follow the shape of the dose curve; as a rule, active = well fitted curve in either direction with a large enough effect (not every such curve was filed as active); inconclusive = small, poorly fitted or top-dose-only effect, or another doubt; inactive = flat fitted curve, though single readings scatter.
Legend:
[1] = AP1 Signaling Pathway (AID 357); conditions: ME-180 AP-1-bla reporter, EGF-induced, beta-lactamase ratio, 5 h; at 7.69 µM (top of the series) unless noted;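 also: ME-180 reporter cells stimulated with EGF at its EC50 level; % is scaled to controls: 0 for no effect and ±100 for the full control effect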
Outline: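 Beta-lactamase reporter under AP-1 response element, ME-180 background. Stimulus: EC50 EGF. Compound exposure 5 h, 37 °C. Detection: CCF4, 2.5 h RT, 460/530 nm. Values: AC50 from titration.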

[2] = biological target: Cytochrome P450 1A2 (Homo sapiens) (UniProt P05177); assay: p450-cyp1a2 (AID 410; calls by dose curve; also: potency is read from the fitted curve at half-maximal effect;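 as to activity change, negative = inhibition: -100% = full effect of reference inhibitor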)
Cytochrome P450 1A2 (Homo sapiens), sequence (P05177 whole entry, looked up): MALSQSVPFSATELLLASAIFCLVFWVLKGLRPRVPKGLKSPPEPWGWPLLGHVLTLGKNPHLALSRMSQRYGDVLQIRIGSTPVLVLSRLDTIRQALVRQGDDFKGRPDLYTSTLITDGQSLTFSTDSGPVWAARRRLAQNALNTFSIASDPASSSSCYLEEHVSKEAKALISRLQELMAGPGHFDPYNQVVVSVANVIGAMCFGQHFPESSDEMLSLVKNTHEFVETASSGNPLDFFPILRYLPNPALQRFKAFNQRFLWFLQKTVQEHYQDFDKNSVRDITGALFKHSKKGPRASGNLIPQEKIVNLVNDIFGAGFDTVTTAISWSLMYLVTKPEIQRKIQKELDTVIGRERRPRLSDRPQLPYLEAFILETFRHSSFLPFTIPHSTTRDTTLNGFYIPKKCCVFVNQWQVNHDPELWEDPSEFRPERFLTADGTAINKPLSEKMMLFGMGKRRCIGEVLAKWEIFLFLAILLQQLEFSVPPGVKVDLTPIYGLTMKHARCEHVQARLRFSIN
Outline: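 20nM CYP1A2, 100uM Luciferin-ME (=Km), 100mM KPO4; cpd 10 min RT; +NADPH regen, 60 min RT; stop/detect 20 min; luminescence. Normalized to furafylline 57 uM = full inhibition.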

[3] = NFAT Signaling Pathway (AID 444); conditions: Jurkat NFAT-bla M1, carbachol, beta-lactamase ratio, 5 h; at 7.69 µM (top of the series) unless noted;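 also: carbachol stimulus at about its EC50 of 1 µM final; % is scaled to controls: 0 for no effect and ±100 for the full control effect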
Outline: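 Jurkat cells with NFAT-driven β-lactamase reporter and co-expressed M1 receptor, stimulated with carbachol (final 1 uM, ~EC50), compound titration, 5 h at 37 °C. CCF4 loaded 1 h at RT; 460/530 nm ratio gave %activity and AC50.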

[4] = Stat Signaling Pathway (AID 446); conditions: ME-180 (cervical carcinoma) SIE beta-lactamase reporter, IL-6 stimulated, 5 h; at 7.69 µM (top of the series) unless noted;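 also: ME-180 cervical cancer cells given 40 pM IL-6 alongside compound; SIE-controlled beta-lactamase reporter measured as 460/530 nm FRET emission ratio; % is scaled to controls: 0 for no effect and ±100 for the full control effect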
Outline: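 Compound effects on IL-6-induced STAT reporter activity were measured in ME-180 cells. After overnight culture, cells were co-treated with 40 pM IL-6 for 5 hrs before beta-lactamase substrate loading at room temperature.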

[5] = biological target: Glucocorticoid receptor (Homo sapiens) (UniProt P04150); assay: GR-GFP Redistribution (AID 450;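 active = compounds whose dose series gives a full or clear partial fitted curve of increased nuclear translocation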; also: potency is read from the fitted curve at half-maximal effect); conditions: U2OS GR-GFP nuclear translocation, laser cytometry, 2 h
Glucocorticoid receptor (Homo sapiens), sequence (P04150 whole entry, looked up, the tested form may be a part): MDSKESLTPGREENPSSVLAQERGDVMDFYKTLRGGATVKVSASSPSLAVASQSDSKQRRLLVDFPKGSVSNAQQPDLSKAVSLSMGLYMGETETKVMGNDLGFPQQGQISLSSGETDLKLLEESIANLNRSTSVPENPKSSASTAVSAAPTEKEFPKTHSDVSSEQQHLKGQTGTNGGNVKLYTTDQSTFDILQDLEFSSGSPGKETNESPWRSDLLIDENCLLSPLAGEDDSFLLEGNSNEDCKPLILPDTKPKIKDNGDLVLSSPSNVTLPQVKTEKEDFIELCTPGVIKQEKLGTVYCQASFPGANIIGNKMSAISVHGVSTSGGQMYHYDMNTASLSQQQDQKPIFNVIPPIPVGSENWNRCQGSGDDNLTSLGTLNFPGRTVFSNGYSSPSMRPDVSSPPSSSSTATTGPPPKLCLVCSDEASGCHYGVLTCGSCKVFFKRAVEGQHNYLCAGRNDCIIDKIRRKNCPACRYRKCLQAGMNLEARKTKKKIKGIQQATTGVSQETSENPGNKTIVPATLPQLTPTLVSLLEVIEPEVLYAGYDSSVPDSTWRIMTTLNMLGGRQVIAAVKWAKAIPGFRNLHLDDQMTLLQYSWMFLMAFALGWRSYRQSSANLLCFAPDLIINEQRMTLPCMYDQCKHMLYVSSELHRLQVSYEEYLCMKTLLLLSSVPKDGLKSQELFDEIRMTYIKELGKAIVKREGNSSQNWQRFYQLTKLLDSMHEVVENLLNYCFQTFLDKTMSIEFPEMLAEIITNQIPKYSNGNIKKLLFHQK

[6] = biological target: Glucocorticoid receptor (Homo sapiens) (UniProt P04150); assay: GR-EFC Redistribution (AID 451; calls by dose curve; also: potency is read from the fitted curve at half-maximal effect); conditions: CHO-K1 GR-EFC translocation, beta-gal luminescence, 2 h
Outline: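 CHO-K1 cells expressing nuclear EA and GR-ED fragments of b-gal; compounds titrated up to 46 uM final, 2 h at 37 C. GR nuclear translocation read as complemented b-gal luminescence after 1 h RT detection.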

[7] = biological target: 3',5'-cyclic-AMP phosphodiesterase 4B (Homo sapiens) (UniProt Q07343); assay: qHTS Assay for Inhibitors of PDE-IV (AID 607; active = well fitted activation curve with a large enough effect in the main read-out, with a control signal flat, not every such curve was filed as active; also: % of control where 0% means no effect)
3',5'-cyclic-AMP phosphodiesterase 4B (Homo sapiens), sequence (Q07343 whole entry, looked up): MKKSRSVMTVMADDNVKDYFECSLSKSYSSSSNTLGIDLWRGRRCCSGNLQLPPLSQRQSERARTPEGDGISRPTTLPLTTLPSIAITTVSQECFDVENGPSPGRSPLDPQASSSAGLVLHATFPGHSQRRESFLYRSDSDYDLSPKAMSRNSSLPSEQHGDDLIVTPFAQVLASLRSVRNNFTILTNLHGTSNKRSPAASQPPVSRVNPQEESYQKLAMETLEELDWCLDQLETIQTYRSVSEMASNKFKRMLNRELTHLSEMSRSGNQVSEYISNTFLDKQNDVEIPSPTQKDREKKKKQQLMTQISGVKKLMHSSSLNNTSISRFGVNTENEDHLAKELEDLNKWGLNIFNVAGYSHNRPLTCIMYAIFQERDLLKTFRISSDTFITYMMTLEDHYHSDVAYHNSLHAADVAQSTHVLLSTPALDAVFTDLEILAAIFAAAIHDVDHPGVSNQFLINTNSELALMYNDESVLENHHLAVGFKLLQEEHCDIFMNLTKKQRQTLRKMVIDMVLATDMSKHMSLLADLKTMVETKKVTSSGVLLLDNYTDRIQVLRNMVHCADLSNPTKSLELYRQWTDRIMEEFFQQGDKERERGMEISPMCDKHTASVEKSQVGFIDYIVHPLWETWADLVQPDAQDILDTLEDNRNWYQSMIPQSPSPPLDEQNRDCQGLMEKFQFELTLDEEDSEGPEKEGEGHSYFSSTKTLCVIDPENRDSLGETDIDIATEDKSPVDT
Outline: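 ACTOne HEK293 cells carry a modified cAMP-gated CNG channel and express endogenous PDE4; plated 1000 cells/well, compounds up to 22.9 uM final. Membrane-potential dye fluorescence (ex 535/em 590) was read; parental cells received 10 uM forskolin + 100 uM RO 20-1724.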

[8] = biological target: Cytochrome P450 2C9 (Homo sapiens) (UniProt P11712); assay: qHTS Assay for Inhibitors and Substrates of Cytochrome P450 2C9 (AID 883; active = well fitted curve in the direction sought with a large enough effect; an effect the other way counts as inactive or inconclusive; also: % is scaled to controls: 0 for no effect and ±100 for the full control effect; nearly all actives have a fitted effect of over 60% in size)
Cytochrome P450 2C9 (Homo sapiens), sequence (P11712 whole entry, looked up): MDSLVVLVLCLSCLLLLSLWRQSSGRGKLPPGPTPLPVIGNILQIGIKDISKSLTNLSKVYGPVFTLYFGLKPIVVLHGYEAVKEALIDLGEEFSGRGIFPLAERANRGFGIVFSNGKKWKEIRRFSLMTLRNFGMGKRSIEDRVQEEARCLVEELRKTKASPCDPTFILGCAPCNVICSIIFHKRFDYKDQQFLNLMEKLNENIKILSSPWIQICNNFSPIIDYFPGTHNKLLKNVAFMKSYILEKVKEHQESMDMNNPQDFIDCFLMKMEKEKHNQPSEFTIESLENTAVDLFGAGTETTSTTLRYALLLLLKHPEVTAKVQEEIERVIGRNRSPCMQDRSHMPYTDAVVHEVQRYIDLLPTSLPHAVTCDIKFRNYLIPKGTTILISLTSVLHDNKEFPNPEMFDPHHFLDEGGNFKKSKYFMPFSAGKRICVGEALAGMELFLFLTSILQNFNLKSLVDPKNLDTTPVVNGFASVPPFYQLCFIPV
Outline: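 Human CYP2C9 (10nM) with Luciferin-H at 100uM (its KM) in 25mM KPO4; compound preincubated 10 min at 37C, then NADPH regeneration for 60 min at 37C. Luciferin read by luminescence after detection reagent; normalized to 57uM sulphaphenazole as full inhibition.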

[9] = biological target: Cytochrome P450 2C19 (Homo sapiens) (UniProt P33261); assay: qHTS Assay for Inhibitors and Substrates of Cytochrome P450 2C19 (AID 899; active = well fitted curve in the direction sought with a large enough effect; an effect the other way counts as inactive or inconclusive; also: % is scaled to controls: 0 for no effect and ±100 for the full control effect; nearly all actives have a fitted effect of over 60% in size)
Cytochrome P450 2C19 (Homo sapiens), sequence (P33261 whole entry, looked up): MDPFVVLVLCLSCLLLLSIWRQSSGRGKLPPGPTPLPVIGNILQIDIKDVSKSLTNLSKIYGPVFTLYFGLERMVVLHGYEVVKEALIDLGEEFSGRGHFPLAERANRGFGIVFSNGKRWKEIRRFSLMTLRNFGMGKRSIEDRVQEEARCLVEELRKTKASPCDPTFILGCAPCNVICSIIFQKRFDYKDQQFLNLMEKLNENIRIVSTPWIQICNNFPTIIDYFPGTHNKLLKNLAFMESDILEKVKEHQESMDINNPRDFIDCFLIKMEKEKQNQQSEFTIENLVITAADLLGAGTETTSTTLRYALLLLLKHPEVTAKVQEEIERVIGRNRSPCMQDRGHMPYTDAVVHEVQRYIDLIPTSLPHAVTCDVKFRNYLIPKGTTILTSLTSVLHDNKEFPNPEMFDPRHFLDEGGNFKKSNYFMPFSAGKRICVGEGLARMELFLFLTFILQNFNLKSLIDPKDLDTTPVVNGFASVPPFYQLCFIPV
Outline: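 5 nM human CYP2C19 with 10uM Luciferin-H EGE (at KM) in 50mM KPO4, compound preincubated 10 min at 37C, then NADPH regeneration for 60 min at 37C. Luciferin read by luminescence after detection reagent; normalized to 57uM ketoconazole as full inhibition.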

[10] = biological target: Cytochrome P450 2D6 (Homo sapiens) (UniProt P10635); assay: qHTS Assay for Inhibitors and Substrates of Cytochrome P450 2D6 (AID 891; active = well fitted curve in the direction sought with a large enough effect; an effect the other way counts as inactive or inconclusive;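 also: luciferin methyl ether substrate demethylated by CYP2D6 with NADPH regeneration; % is scaled to controls: 0 for no effect and ±100 for the full control effect; nearly all actives have a fitted effect of over 60% in size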)
Cytochrome P450 2D6 (Homo sapiens), sequence (P10635 whole entry, looked up): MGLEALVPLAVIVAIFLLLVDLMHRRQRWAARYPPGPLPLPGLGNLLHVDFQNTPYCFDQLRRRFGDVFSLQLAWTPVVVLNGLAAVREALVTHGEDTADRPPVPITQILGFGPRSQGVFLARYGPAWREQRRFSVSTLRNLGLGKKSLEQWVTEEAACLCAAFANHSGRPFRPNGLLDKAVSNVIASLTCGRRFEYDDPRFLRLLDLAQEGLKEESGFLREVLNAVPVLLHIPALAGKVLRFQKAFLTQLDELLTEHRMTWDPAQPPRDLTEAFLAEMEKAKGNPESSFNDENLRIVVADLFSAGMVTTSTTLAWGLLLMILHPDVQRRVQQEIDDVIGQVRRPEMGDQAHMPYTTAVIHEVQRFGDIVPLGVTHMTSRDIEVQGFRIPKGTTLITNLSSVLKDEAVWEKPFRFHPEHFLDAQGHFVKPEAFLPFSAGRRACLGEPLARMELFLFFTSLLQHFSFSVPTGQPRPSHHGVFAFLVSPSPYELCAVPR
Outline: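 Luminescent read-out of luciferin formed by 5 nM human CYP2D6 demethylating 30 uM Luciferin-ME EGE (Km level) over 60 min at room temperature after NADPH regeneration addition. Data normalized to full inhibition by 1.43 uM quinidine.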

[11] = biological target: Mitogen-activated protein kinase 10 (Mus musculus) (UniProt Q61831); assay: JNK3 AlphaScreen Assay (AID 530);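 also: kinase came from lysate of stimulated human HepG2 cells; signal reports phosphorylation of biotinylated GST-cJun 1-79 at Ser73 with 10 µM ATP; % is scaled to controls: 0 for no effect and ±100 for the full control effect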
Outline: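 HepG2 lysate (IL-1b/TNFa pre-activated) + biotin-GST-cJun 1-79 + anti-pSer73 cJun; cpd titration, 15 min RT; ATP 10 uM start; Tris pH 7.6, MgCl2, DTT, vanadate; beads in EDTA buffer; AlphaScreen.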

[12] = biological target: Cytochrome P450 3A4 (Homo sapiens) (UniProt P08684); assay: qHTS Assay for Activators of Cytochrome P450 3A4 (AID 885; active = well fitted curve in the direction sought with a large enough effect; an effect the other way counts as inactive or inconclusive; also: potency is read from the fitted curve at half-maximal effect; nearly all actives have a fitted effect of over 65% in size)
Cytochrome P450 3A4 (Homo sapiens), sequence (P08684 whole entry, looked up): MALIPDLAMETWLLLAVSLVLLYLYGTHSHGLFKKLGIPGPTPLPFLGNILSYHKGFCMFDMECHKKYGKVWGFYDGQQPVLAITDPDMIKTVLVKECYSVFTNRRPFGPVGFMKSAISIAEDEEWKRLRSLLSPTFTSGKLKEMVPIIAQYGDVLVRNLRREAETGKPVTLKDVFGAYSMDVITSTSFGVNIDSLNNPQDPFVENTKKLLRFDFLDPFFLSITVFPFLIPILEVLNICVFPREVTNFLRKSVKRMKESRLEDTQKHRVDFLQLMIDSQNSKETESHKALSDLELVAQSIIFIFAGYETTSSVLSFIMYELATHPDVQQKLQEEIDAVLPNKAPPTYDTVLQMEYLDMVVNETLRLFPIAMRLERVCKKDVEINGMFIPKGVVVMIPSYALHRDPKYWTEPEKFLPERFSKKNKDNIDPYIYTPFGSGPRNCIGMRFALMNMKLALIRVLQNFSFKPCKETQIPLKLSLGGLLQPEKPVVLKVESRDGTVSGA
Outline: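 CYP3A4 activity: Luciferin-PPXE O-dealkylation, 25uM substrate, 200mM KPO4, RT throughout. Read-out is luciferase luminescence; higher values reflect activation.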

CCCCCCCCCCCCC/C=C\[C@H](O)[C@H](N)CO
inactive: activity change, negative = inhibition [1] 27.4% [at 38 µM] | activity change, negative = inhibition [3] 1.11% [at 38 µM] | activity, negative = inhibition [4] -6.68% [at 38 µM] | Potency [5] > 46 µM | Potency [6] > 46 µM | Potency [7] | Potency [8] | Potency [9]
active: Potency [2] 31.6 µM

CCn1cc(C(=O)O)c(=O)c2ccc(Cc3ccccc3)nc21
inactive: activity change, negative = inhibition [1] -7.45% [at 38 µM] | Potency [2] | activity change, negative = inhibition [3] 2.79% [at 38 µM] | activity, negative = inhibition [4] 8.13% [at 38 µM] | Potency [5] > 46 µM | Potency [6] > 46 µM | Potency [8] | Potency [10] | Potency [9]

COc1cc(OC)cc([C@H](CNc2ncnc3c2ncn3[C@@H]2O[C@@H](CO)[C@H](O)[C@@H]2O)c2ccccc2C)c1
inactive: activity change, negative = inhibition [1] -6.78% [at 38 µM] | Potency [2] | activity change, negative = inhibition [3] 19.3% [at 38 µM] | activity, negative = inhibition [4] 3.32% [at 38 µM] | Potency [5] > 46 µM | Potency [6] > 46 µM | Potency [11] | Potency [7] | Potency [9]

NC(N)=Nc1nc2ccc([N+](=O)[O-])cc2[nH]1
inactive: activity change, negative = inhibition [1] 0.0978% | activity change, negative = inhibition [3] 0.0962% | activity, negative = inhibition [4] 9.75% | Potency [5] > 46 µM | Potency [6] > 9.22 µM | Potency [11] | Potency [7]
active: Potency [2] 3.16 µM | Potency [12] 3.16 µM

C[N+]1(CCC(=O)c2ccco2)CC2CCC(CC2)C1 (stereo not given)
inactive: activity change, negative = inhibition [1] 6.86% | Potency [2] | activity change, negative = inhibition [3] 7.5% | activity, negative = inhibition [4] 1.18% | Potency [5] > 46 µM | Potency [6] > 9.22 µM | Potency [11] | Potency [7] | Potency [10]

N[C@H](CS(=O)O)C(=O)O
inactive: activity change, negative = inhibition [1] 9.5% [at 38 µM] | Potency [2] | activity change, negative = inhibition [3] 10.5% [at 38 µM] | activity, negative = inhibition [4] 17.2% [at 38 µM] | Potency [5] > 46 µM | Potency [6] > 46 µM | Potency [7] | Potency [8] | Potency [10] | Potency [9]
